This note sets out measurements from PubChem BioAssay (Tox21).

Where “and” joins values, the source holds several entries; their conditions need not be identical. Identical values can stand only once. Inconclusive results are not listed. Entries that show only a call come without a potency. Some structures have more than one record in an assay (separate samples or runs), and their calls can disagree. Calls of active or inactive are those of the source. The call rests on the fitted dose curve; in most records, active means well fitted cell-killing curve with a large enough effect in the repeat runs; inconclusive means weak or mixed curves, or effect the other way; inactive means flat fitted curve, though single readings scatter.
Potency means the concentration at half of the fitted maximal effect.

This assay is described as follows: Nuclear factor erythroid 2-related factor 2/antioxidant responsive element (Nrf2/ARE) small molecule agonists: qHTS cell viability counter screen in human keratinocytes (AID 1919968). Further: nearly all actives have a fitted effect of over 55% in size. To be noted: KeratinoSens HaCaT ARE cells viability, CellTiter-Fluor, 24 h; series mostly up to 92.4 µM; activity change, negative = cytotoxicity: at the top concentration. The text has this:
U.S. Tox21 Program National Center for Advancing Translational Sciences [NCATS] Division of Preclinical Innovation [DPI] U.S. Environmental Protection Agency [EPA] National Institutes of Environmental Health Sciences [NIEHS] National Toxicology Program [NTP] U.S. Food and Drug Administration [FDA] Tox21 Assay Overview: Oxidative stress has been implicated in the pathogenesis of a variety of diseases ranging from cancer to neurodegeneration. The antioxidant response element (ARE) signaling pathway plays an important role in the amelioration of oxidative stress. The KeratinoSens (Givaudan, Switzerland) is an in vitro test method which quantifies luciferase induction as a measure of activation of Keap1-Nrf2-antioxidationt/electrophile response element (ARE) dependant pathway in HaCaT human keratinocytes stably transfected with a selectable plasmid. The KeratinoSens assay is a cell-based assay with a reporter cell line to detect potential skin sensitizers by their ability to induce the Nrf2/ARE-response. The activation of the report gene under culture conditions can be detected by ONE-Glo Luciferase Assay System (Promega, Madison, WI). This cell line has been used to screen the Tox21 10K compound library to identify agonists that induce oxidative stress. The cytotoxicity of the Tox21 compound library against the KS-ARE cell line was tested in parallel by measuring the cell viability using CellTiter- Fluor assay system (Promega, Madison, WI) in the same wells.
Tox21 Assay Protocol Summary: HaCaT derived cell line KeratinoSens were dispensed at 1,500 cells/5uL/well in 1536-well white wall/solid bottom plates using a Multidrop Combi (ThermoFisher Scientific, Waltham, MA) dispenser. After the assay plates were incubated at 37 C/5% CO2 for 5 h, 23 nL of compounds dissolved in DMSO, positive controls or DMSO only was transferred to the assay plate by a pintool workstation (Kalypsys, San Diego, CA). The plates were incubated at 37 C/5% CO2 for 23 h, followed by addition of 1uL/well of CellTiter-Fluor reagent into the assay plates using a Flying Reagent Dispenser (Aurora Discovery, San Diego, CA) for cell viability readout that measures cytotoxicity. After 1 h incubation at 37 C/5% CO2 the fluorescence intensity was measured using a ViewLux (PerkinElmer, Shelton, CT) plate reader.
(qHTS replaces the single test concentration by a dilution series.)
Regarding `Nc1c(Br)cc([N+](=O)[O-])cc1[N+](=O)[O-]`, the “activity change, negative = cytotoxicity” value was -12.2% (inactive). Same read-out and setting: as for `COC(=O)C(Br)CBr` (stereo not given), the figure is 0.366% (inactive). On the same count and under the same terms, the result for `CCOP(=O)(CN(CCO)CCO)OCC` reads 3.44% (inactive). For `CC[N+]1(C)CCCC1`, the Potency entry is “inactive”. Regarding `C=CC(=O)OCC(CC)CCCC` (stereo not given), the Potency result was “inactive”. As to `CC(=O)[O][Hg][c]1ccccc1`, the Potency was 1.08 µM (active) and 2.17 µM (active) and 3.35 µM (active).

As for `Cc1cc(Cl)ccc1OCC(=O)O`, the Potency result was “inactive”.

For `CCCn1cc[n+](C)c1`, the Potency entry is “inactive”. Still for that read-out and setting: as for `CCC/C=N/O`, the entry is “inactive”; as for `O=C(O)COc1ccccc1`, “inactive”; as for `COC(=O)NS(=O)(=O)c1ccc(N)cc1`, “inactive”. For the molecule `C1CN2CCN1CC2`, the Potency entry is “inactive”. Regarding `C=C(Cl)CCl`, the “activity change, negative = cytotoxicity” value is 4.52% (inactive). On to `CC(C)(O)C#N`, for which the Potency result is “inactive”.

On to `Nc1cc(Cl)cc(Cl)c1`, for which the Potency result was “inactive”. The same measure, in the same setting: as for `CCCCCC[n+]1ccccc1`, the entry is “inactive”. `Oc1ccc(-c2ccccc2)cc1`: the Potency result was “inactive”. For the molecule `O=Cc1ccccc1`, the “activity change, negative = cytotoxicity” value is 4.77% (inactive). The same measure, in the same setting: the result for `ClC(Cl)(Cl)C(Cl)(Cl)Cl` reads -1.5% (inactive). Turning to `CS(=O)(=O)NC(=O)c1cc(Oc2ccc(C(F)(F)F)cc2Cl)ccc1[N+](=O)[O-]`, the Potency result was “inactive”. On to `CC[C@H](N)c1ccccc1`, for which the “activity change, negative = cytotoxicity” value is -2.16% (inactive). For `S=C1NCCN1`, the Potency result is “inactive”. Take `Nc1ccc(Cl)cc1`: the Potency entry is “inactive”.

Consider `CCC(C)c1cc([N+](=O)[O-])cc([N+](=O)[O-])c1O` (stereo not given), for which the Potency entry was “inactive and 17.2 µM (active)”. Same read-out and setting: the result for `C[CH2][Hg][S]c1ccccc1C(=O)O` reads 1.22 µM (active) and 5.96 µM (active); that for `Cn1c(-c2ccccc2)cc(-c2ccccc2)[n+]1C`, “inactive”. With `CCC(=O)Nc1ccc(Cl)c(Cl)c1`, the Potency result is “inactive”. Still for that read-out and setting: as for `CCC(=O)C(CC(C)N(C)C)(c1ccccc1)c1ccccc1` (stereo not given), the entry is “inactive”; as for `C=CCN(CC=C)C(=O)C(Cl)Cl`, “inactive”.

For the molecule `COC(=O)C(Cl)C(=O)OC`, the “activity change, negative = cytotoxicity” value was -28.4% [at 42.5 µM] (inactive). Regarding `O=C(O)c1cc(Cl)ccc1Cl`, the “activity change, negative = cytotoxicity” value is 0.413% (inactive). Turning to `Cc1ccc(CCl)cc1`, the “activity change, negative = cytotoxicity” value was -7.25% (inactive).

In the case of `O=c1[nH]c(=O)[nH]c(=O)[nH]1`, the Potency result was “inactive”.

As to `CC1=C2[C@H]3OC(=O)[C@@H](C)[C@@H]3CC[C@@]2(C)C=CC1=O`, the “activity change, negative = cytotoxicity” value was 9.92% [at 42.5 µM] (inactive). On to `O=c1nc(O)n(Cl)c(=O)n1Cl`, for which the Potency entry was “inactive”. Same read-out and setting: as for `CCC(C)c1ccc(O)cc1` (stereo not given), the entry is “inactive”; as for `Nc1cccnc1`, “inactive”.

For the molecule `C=CC(=O)NC(C)(C)CC(C)=O`, the “activity change, negative = cytotoxicity” value was 4.72% (inactive).

As to `COC(C)(C)CCCC(C)C/C=C/C(C)=C/C(=O)OC(C)C` (stereo not given), the Potency result is “inactive”. Still for that read-out and setting: as for `C=CCN=C=S`, the entry is “inactive”.
